# From PubChem BioAssay (NCI)
# Compounds without any hit were thinned out: in the full panel of roughly 83,000, 20% have a hit.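 Plates (96-well) were seeded with cells, treated with compound at one concentration, and incubated for 48 hours before percent growth was determined.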 Unmarked numbers belong to inactive results. The source made the active and inactive calls. How the source made its calls: active means growth percent below 10; inactive means the rest.
# Experiments:
# Experiment in all cases: NCI-60 one-dose screen, 48 h (100 = growth as untreated, 0 = no growth, -100 = all killed)
# Details in all cases: 10 µM
# NCI-H23 lung = system: NCI-H23 lung
# NCI-H226 lung = system: NCI-H226 lung
# NCI-H322M lung = system: NCI-H322M lung
# HOP-62 NSCLC = system: HOP-62 NSCLC
# NCI-H460 lung = system: NCI-H460 lung
# HOP-92 NSCLC = system: HOP-92 NSCLC
# NCI-H522 lung = system: NCI-H522 lung
# A549/ATCC NSCLC = system: A549/ATCC NSCLC
# 786-0 renal = system: 786-0 renal
# COLO 205 colon = system: COLO 205 colon
SMILES,growth (NCI-H23 lung),growth (NCI-H226 lung),growth (NCI-H322M lung),growth (HOP-62 NSCLC),growth (NCI-H460 lung),growth (HOP-92 NSCLC),growth (NCI-H522 lung),growth (A549/ATCC NSCLC),growth (786-0 renal),growth (COLO 205 colon)
O=C1Nc2ccc(F)cc2/C1=C/c1cccc(OCc2ccccn2)c1,58.3%,49.9%,77%,78.9%,36.5%,26.5%,-14.1% (active),77.4%,56%,98.8%
O=C(O)CCCCCCCCCCN1C(=O)/C(=C/c2cnc(-c3ccc(Cl)cc3)s2)SC1=S,11.8%,34.8%,5.41% (active),36.3%,4.44% (active),-40.9% (active),-16% (active),-19.6% (active),28.1%,139%
Brc1ccc(/C=N/Nc2ncnc3sc4c(c23)CCN(Cc2ccccc2)C4)cc1,91.8%,3.93% (active),94.1%,103%,14%,67%,90.4%,74.2%,48.5%,34.8%
CN(C)c1ccc(/C=C/c2nc3ccccc3c(=O)n2CC(=O)Nc2ccc(Cl)cc2)cc1,67.2%,2.45% (active),61.7%,25.4%,44.6%,-13.6% (active),77.9%,43.8%,27.8%,57.3%
N#Cc1c(NC(=O)c2ccc(C(F)(F)F)cc2)sc2c1CCC(O)=C2,23.9%,46.9%,46.1%,26.3%,14.6%,38.7%,1.61% (active),34.7%,53.3%,60.9%
CN1CCCN(Cc2ccc(C(=O)Nc3cccc(Nc4ccc5c(O)cccc5n4)c3)cc2C(F)(F)F)CC1,-82.1% (active),57.4%,-72.1% (active),-69.8% (active),-85.3% (active),-51.5% (active),-83.4% (active),-61.4% (active),-74.8% (active),-64.4% (active)
Brc1ccc(/C=C/c2n(Cc3ccc4ccccc4c3)c3ccccc3[n+]2Cc2ccc3ccccc3c2)cc1,-81.9% (active),-85% (active),7.28% (active),-74.3% (active),-66.2% (active),-89.5% (active),-84.2% (active),10.4%,-95.5% (active),-69.3% (active)
COc1ccc(OC)c(/C=N/NC(=O)c2ccc3nc(-c4ccc(Cl)cc4)[nH]c3c2)c1,66.1%,64.3%,71.1%,81.6%,82.5%,63.4%,59.1%,91.2%,73.4%,81.7%
COc1cccc(COc2ccc(/C=C3\Oc4cc(O)ccc4C3=O)cc2)c1,46.7%,51.3%,89.4%,17.6%,27.4%,16.3%,35.9%,71.4%,-58% (active),113%
O=C(Nc1nc2ccc([N+](=O)[O-])cc2s1)Nc1ccccc1I,-6.9% (active),-7.84% (active),-0.431% (active),7.62% (active),6.36% (active),-28.1% (active),-23.7% (active),3.05% (active),0.486% (active),-94.2% (active)
COC[C@@H](CC(C)C)N=C1NC(=O)/C(=C/c2ccc3ncoc3c2)N1,-14.2% (active),0.124% (active),20.4%,14.4%,6.38% (active),15.8%,-16.2% (active),13.7%,22.2%,-16.1% (active)
N#C/C(=C\c1ccc(N(c2ccccc2)c2ccccc2)cc1)C(N)=O,55.9%,-82.6% (active),92.9%,48.9%,5.51% (active),75.5%,74.5%,36.3%,53.9%,19.7%
COc1cc2c(cc1OC)/C(=C\c1sc(Nc3ccc(O)cc3)nc1O)C(C(=O)O)=N2,47%,63.7%,53.8%,39.2%,18.2%,36.4%,-18.3% (active),56.4%,29.1%,-30.7% (active)
O=C1Nc2cc(Cl)ccc2/C1=C/c1ccc(OCc2ccc(Br)cc2F)cc1,-68.8% (active),-70.6% (active),5.43% (active),-79.7% (active),-81.5% (active),-43.4% (active),-52.5% (active),-75.2% (active),-88.7% (active),-43% (active)
COc1cccc(-c2ccnc(/N=C(\N)Nc3ccc(S(=O)(=O)Nc4nc(C)cc(C)n4)cc3)n2)c1,98.2%,80.3%,107%,84.6%,106%,106%,91.5%,102%,101%,114%
NC1=NC(c2ccccc2Cl)N=C(Nc2nn[nH]n2)N1 (stereo not given),106%,105%,111%,108%,108%,95.3%,102%,103%,103%,116%
Cc1ccc2nc3c(nc2c1)c1cc(I)ccc1n3CCN(C)C,17.8%,39.9%,20%,31.3%,-2.92% (active),37.2%,31.4%,13.5%,23.6%,-55.8% (active)
CC[C@@]1(O)C(=O)OCc2c1cc1n(c2=O)Cc2c-1nc1cc(F)c(C)c3c1c2[C@@H](N)CC3,-57.4% (active),-54.1% (active),0.642% (active),-31.7% (active),-4.63% (active),15.1%,-53.9% (active),-57.9% (active),5.22% (active),-81.6% (active)
Cc1cc(=O)oc2cc(OCCCCOc3ccc(/C=C/C(=O)Nc4ccc(F)c(Cl)c4)cc3)ccc12,87%,95.9%,93.4%,108%,86.7%,115%,94.6%,79.7%,94.9%,115%
CCOC(=O)C1=C(N)N(c2ccc(Cl)cc2)C2=C(C(=O)CC(C)(C)C2)C1c1ccc(N2CCOCC2)cc1 (stereo not given),105%,93.6%,95.4%,118%,94%,92.9%,89.3%,90%,89.4%,99.8%
N#Cc1c(NC(=O)c2ccc(C(F)(F)F)cc2C(F)(F)F)sc2c1CCC(=O)C2,-50% (active),-7.56% (active),12.4%,7.49% (active),12%,-61.5% (active),-72.5% (active),9.8% (active),4.38% (active),-73.3% (active)
COc1ccc(CN2[C@H](C(=O)NCCCCCCC(=O)NO)Cc3c([nH]c4ccccc34)[C@H]2C2CC2)cc1,-17.5% (active),28.1%,9.54% (active),14%,6.41% (active),-24.5% (active),-44.6% (active),17.3%,17.4%,-94.8% (active)
CC1(C)[C@@H](NCO)CC[C@]2(C)[C@H]3C(=O)C=C4[C@@H]5C[C@](C)(CO)CC[C@]5(C)CC[C@@]4(C)[C@]3(C)CC[C@@H]12,66.5%,68%,63.1%,85.2%,0.687% (active),52%,72.7%,60%,42.8%,24.6%
O/N=C(\CSc1nnc(-c2c[nH]c3ccccc23)n1-c1ccccc1)c1ccc(Br)cc1,14.1%,6.3% (active),-72.7% (active),-54.8% (active),-21.9% (active),-11.2% (active),-29.7% (active),-18.2% (active),34.7%,-41.2% (active)
O=c1cc(-c2ccccc2)oc2cc(OCCCNCc3ccccc3)cc(O)c12,-91% (active),46.4%,31%,21.3%,-53.4% (active),-9.75% (active),-62.6% (active),26.2%,-48% (active),-88% (active)
CN1C(=O)N(C)C2SC(N/N=C/C=C/c3ccccc3)=NC21 (stereo not given),84.9%,79.3%,93.9%,85.9%,94.5%,97.9%,56.1%,87.5%,73.9%,122%
Cc1ccc(NC(=O)c2ccc(-n3c(=O)[nH]c4ccccc4c3=O)cc2)cc1,88.2%,61%,99.9%,82%,86.3%,36.5%,13.8%,113%,36.7%,109%
